Bioassay records as filed in PubChem.
ERp5 inh – inhibitors of human ERp5. inhibition, % at 9.99 µM. 350,000 tested, 0.05% active. ERp5 insulin aggregation, absorbance 650 nm, 90 min;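 active = mean replicate inhibition above about 25%, with every replicate also reaching it, limit read from the data, passing the limit was not always enough; inconclusive = only one of those two criteria met; inactive = neither criterion met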
MLL AF4-AF9 inh – MLL-AF4/AF9 protein interaction inhibition; inhibition, % at 10 µM; AlphaScreen, biotin-AF4 peptide binding to FLAG-AF9; P42568; 350,000 tested, 0.47% active; AID 651704;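 active = every replicate reaching a set inhibition limit, whatever the replicate mean, cut at about 25% in these data; inconclusive = mean inhibition reaches that limit but some replicates miss it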;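 also: 0% = plate neutral control median and 100% = total signal loss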
DENV2 CPE – protects cells from dengue virus 2 cytopathic effect. DENV2-infected cells, cytopathic effect rescue, plate reader. CPE inhibition, % at 9.99 µM. 350,000 tested, 1.7% active; in the data active = CPE inhibition above about 20%, passing the limit was not always enough; inconclusive = no clear call, values can overlap the other calls; tested in BHK-21 cells;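 also: 0% = median of neutral control wells and 100% = median of positive control wells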
PDI inh – blocks human protein disulfide isomerase activity | P07237 | PDI insulin aggregation turbidity, A650, 90 min | inhibition, % at 10 µM | 350,000 tested, 0.052% active;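 active = mean inhibition across replicates of 30% or more, whatever share of single replicates reach that level; inconclusive = mean inhibition below 30% while every single replicate reaches 30%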
Target sequence (P07237 whole entry, looked up): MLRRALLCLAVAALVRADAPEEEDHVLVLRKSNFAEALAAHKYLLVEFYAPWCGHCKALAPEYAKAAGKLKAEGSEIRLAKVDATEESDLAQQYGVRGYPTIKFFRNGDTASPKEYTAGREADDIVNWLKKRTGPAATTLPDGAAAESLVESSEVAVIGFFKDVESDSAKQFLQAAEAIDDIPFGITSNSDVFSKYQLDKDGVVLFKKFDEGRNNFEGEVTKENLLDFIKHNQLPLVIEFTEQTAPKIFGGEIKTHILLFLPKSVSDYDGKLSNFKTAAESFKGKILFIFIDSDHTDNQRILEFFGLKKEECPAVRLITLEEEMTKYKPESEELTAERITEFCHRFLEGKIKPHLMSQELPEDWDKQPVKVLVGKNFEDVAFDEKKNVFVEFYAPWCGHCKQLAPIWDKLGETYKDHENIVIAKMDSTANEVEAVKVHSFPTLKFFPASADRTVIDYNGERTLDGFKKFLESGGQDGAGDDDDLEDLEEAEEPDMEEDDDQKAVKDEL
ERAP1 inh – inhibitors of human ERAP1 aminopeptidase | recombinant ERAP1, Leu-AMC fluorescence, 60 min | inhibition, % at 10.7 µM | 340,000 tested, 0.15% active | AID 652197;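 active = mean replicate inhibition of at least 30%, or all replicates individually reaching that 30% level; inactive = mean below 30% and not every replicate reaching it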;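 also: 0% = neutral control wells and 100% = L-leucinethiol positive control wells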
Starred values were filed as active, the others as inactive. Compounds with a hit are over-represented: about 1.8% of the library has one in this group of screens.

For C[C@]12C(=O)N(c3ccc(F)cc3)C(=O)N1[C@H]1c3ccccc3OC[C@@H]1[C@H]2c1ccccc1 the results were ERp5 inh -1, MLL AF4-AF9 inh -1, DENV2 CPE -4, PDI inh -1 and ERAP1 inh -2.
CCOC(=O)C1(Cc2ccccc2C)CCCN(C(=O)c2cc(C3CC3)[nH]n2)C1 (configuration not stated) was read as ERp5 inh 3, MLL AF4-AF9 inh -1, DENV2 CPE 26*, PDI inh 0 and ERAP1 inh 0.
For COc1ccccc1C(=O)Nc1ccc2c(c1)C(=O)N(C)C[C@@H](OC)[C@H](C)CN(C)[C@@H](C)CO2 the results were ERp5 inh 0, MLL AF4-AF9 inh 1, DENV2 CPE 47* and ERAP1 inh 12.
C[C@@H]1CN([C@H](C)CO)C(=O)c2cc(C3=CCCCC3)cnc2O[C@@H]1CN(C)C(=O)Nc1ccc(F)cc1 was read as ERp5 inh -4, MLL AF4-AF9 inh 0, DENV2 CPE 34* and ERAP1 inh -3.
`C[C@@H]1CCCCO[C@@H](CN(C)C(=O)Nc2cccc3ccccc23)[C@H](C)CN([C@@H](C)CO)C(=O)c2cc(NS(=O)(=O)c3cn(C)cn3)ccc2O1` gave DENV2 CPE 21*.
For Cc1cc(C(=O)Nc2cccc3c2O[C@@H](CN(C)S(=O)(=O)c2cccs2)[C@@H](C)CN([C@H](C)CO)C3=O)n(C)n1 the results were ERp5 inh -1, MLL AF4-AF9 inh -14, DENV2 CPE 10 and ERAP1 inh 1.
Screening CCCCCCCCCCCCCCCC[n+]1ccc(C(N)=O)cc1 returned PDI inh -17.
C[C@H]1CCCCO[C@@H](CN(C)Cc2ccc(C(=O)O)cc2)[C@@H](C)CN([C@@H](C)CO)C(=O)c2cc(NS(=O)(=O)c3ccc(F)cc3)ccc2O1 was read as ERp5 inh 2, MLL AF4-AF9 inh -3, DENV2 CPE inconclusive and ERAP1 inh -3.
For O=[N+]([O-])c1ccc(OCCCCN2CCCCC2)cc1 the results were PDI inh 2.
`CO[C@H]1CN(C)C(=O)c2cc(NC(=O)Cc3ccccc3)ccc2OC[C@@H](C)N(CC2CC2)C[C@@H]1C` gave ERp5 inh 12, MLL AF4-AF9 inh 3, DENV2 CPE -4 and ERAP1 inh 1.
COc1cccc(NC(=O)N[C@@H]2C=C[C@H](CC(=O)Nc3ccc(-c4ccccc4)cc3)O[C@H]2CO)c1 was read as ERp5 inh 3, MLL AF4-AF9 inh 2, DENV2 CPE 2 and ERAP1 inh -1.
CC1=CC(C)(C)n2c(O)c(N=N)c3cc(C)cc1c32 was read as ERp5 inh -3, MLL AF4-AF9 inh 26*, DENV2 CPE 49*, PDI inh -2 and ERAP1 inh 0.
Screening CO[C@H]1CN(C)C(=O)c2cc(NC(=O)CC(F)(F)F)ccc2OC[C@H](C)N(C(=O)C2CCOCC2)C[C@H]1C returned ERp5 inh 3, MLL AF4-AF9 inh 1, DENV2 CPE 19 and ERAP1 inh -2.
For C[C@H](CO)N1C[C@H](C)[C@@H](CN(C)S(=O)(=O)c2ccc(F)cc2)Oc2ccc(NC(=O)CCCCCC(=O)Nc3ccccc3N)cc2C1=O the results were ERp5 inh 2, MLL AF4-AF9 inh -2, DENV2 CPE 26* and ERAP1 inh 2.
Screening CCC(=O)N1CC2(CN(Cc3ccc(Cl)cc3)C2)c2c(n(C)c3cc(OC)ccc23)[C@H]1CO returned ERp5 inh -1, MLL AF4-AF9 inh 29*, DENV2 CPE 8 and ERAP1 inh -3.
Screening N#Cc1c(N)[nH]c(C(=O)c2ccccc2)c1-c1ccc(Br)cc1 returned ERp5 inh -8, DENV2 CPE 57* and ERAP1 inh 0.
COCCNC(=O)c1sc2nc(-c3ccccc3)cn2c1C was read as PDI inh -2.
COc1ccc(S(=O)(=O)N(C)C[C@@H]2OCCCC[C@@H](C)Oc3ccc(NC(=O)c4ccccc4)cc3C(=O)N([C@H](C)CO)C[C@H]2C)cc1 was read as ERp5 inh 1, MLL AF4-AF9 inh 1, DENV2 CPE 4 and ERAP1 inh -6.
Screening CNC(=O)C[C@@H]1CC[C@@H]2[C@H](COC[C@H](O)CN2C(=O)c2ccccn2)O1 returned ERp5 inh -2, MLL AF4-AF9 inh -2, DENV2 CPE 69* and ERAP1 inh -6.
`CN1C(=O)c2cc(NC(=O)c3ccc4c(c3)OCO4)ccc2OC[C@H]2O[C@@H](CC(=O)O)CC[C@@H]21` gave ERp5 inh 6, MLL AF4-AF9 inh -2, DENV2 CPE 40* and ERAP1 inh -1.
Screening CCOC(=O)c1oc2cccc(O)c2c1C returned PDI inh 8.
COc1ccc(S(=O)(=O)N(C)C[C@@H]2Oc3c(NS(=O)(=O)c4ccc(C)cc4)cccc3C(=O)N([C@H](C)CO)C[C@H]2C)cc1 was read as ERp5 inh 0, MLL AF4-AF9 inh -1, DENV2 CPE 43* and ERAP1 inh 0.
CO[C@H]1CN(C)C(=O)c2cc(NS(=O)(=O)c3ccc(C)cc3)ccc2OC[C@@H](C)N(Cc2nccs2)C[C@H]1C was read as ERp5 inh -5, MLL AF4-AF9 inh 0, DENV2 CPE -9 and ERAP1 inh 0.
For C/C(C=O)=C/c1ccccc1 the results were ERp5 inh -1, DENV2 CPE 91* and ERAP1 inh 7.
CC(C)OCCCn1c(=N)c(S(=O)(=O)c2ccccc2)cc2c(=O)n3ccccc3nc21 was read as ERp5 inh 0, MLL AF4-AF9 inh 0, DENV2 CPE -5, PDI inh -3 and ERAP1 inh -13.
`Cc1noc(C)c1S(=O)(=O)N(C)C[C@@H]1Oc2ccc(NS(=O)(=O)c3cccs3)cc2C(=O)N([C@H](C)CO)C[C@@H]1C` gave ERp5 inh 2, MLL AF4-AF9 inh 4, DENV2 CPE 11 and ERAP1 inh -1.
`COc1ccc(NC(=O)Nc2ccc3c(c2)C(=O)N([C@@H](C)CO)C[C@@H](C)[C@@H](CN(C)S(=O)(=O)c2ccc(F)cc2)OCCCC[C@@H](C)O3)cc1` gave ERp5 inh -3, MLL AF4-AF9 inh -1, DENV2 CPE 30* and ERAP1 inh 1.
Screening O=C(O)c1ccc(O)cc1O returned ERp5 inh -3, DENV2 CPE 67* and ERAP1 inh -4.
For COc1ccc(S(=O)(=O)Nc2ccc3c(c2)C(=O)N([C@@H](C)CO)C[C@@H](C)[C@@H](CN(C)Cc2ccc4c(c2)OCO4)OCCCC[C@@H](C)O3)cc1 the results were ERp5 inh 0, MLL AF4-AF9 inh 6, DENV2 CPE -4 and ERAP1 inh -2.
Screening Cc1ccc(Cn2c(=O)c3ccccc3n3c(CCC(=O)O)nnc23)cc1 returned ERp5 inh 5, MLL AF4-AF9 inh -2, DENV2 CPE -2 and ERAP1 inh 3.
`COC(=O)[C@H]1[C@H](CO)[C@H]2Cn3c(ccc(C4=CCCCC4)c3=O)[C@H]2N1CC1CCCCC1` gave ERp5 inh -6, DENV2 CPE inconclusive and ERAP1 inh 0.
`O=C(NC[C@@H]1CC[C@H]2[C@H](CN2Cc2ccccc2F)O1)C1CC1` gave ERp5 inh -2, MLL AF4-AF9 inh -3, DENV2 CPE 15 and ERAP1 inh -1.
For OC[C@@H]1Nc2ccc(C3=CCCCC3)cc2[C@@H]2[C@H]1CCN2Cc1nccs1 the results were ERp5 inh -5, MLL AF4-AF9 inh 25*, DENV2 CPE 7 and ERAP1 inh -2.
